For 40 compounds, growth results are on record in PubChem BioAssay (NCI).

Values joined by “and” are separate entries in the source; they are usually repeats but may differ in a detail not shown here. Equal values may be shown once. The panel holds about 83,000 compounds, 20% with a hit somewhere; the sample as a whole holds those more often.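 48-hour exposure, single concentration, 96-well plates; percent growth endpoint where 0 means no net growth. Active: below 10.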 Active and inactive are the calls of the source.

This assay deals with U251 CNS. The assay can be described thus: NCI-60 one-dose screen, 48 h (100 = growth as untreated, 0 = no growth, -100 = all killed). Particulars: 10 µM. The method, then: Growth inhibition of the U251 human tumor cell line is measured as a screen for anti-cancer activity. Cells are grown in 96 well plates and exposed to the test compound for 48 hours. Compounds are tested at a single concentration, which is 10^-5 M for most compounds. The reported endpoint is percent growth (GI% or GIPRCNT), where numbers from 0 - 100% represent growth inhibition, and numbers from -100% - 0 represent cell death. For example, a value of 40 represents 60% growth inhibition. A value of 0 means no net growth occurred over the course of the experiment. A value of -40 indicates 40% of cells at the beginning of the experiment died by the end of the experiment. A value of -100 means all cells are dead at the end of the experiment.
NCI-60 Human Tumor Cell Lines Screen was performed using the standard one-dose NCI protocol, which is described in more detail at https://dtp.cancer.gov/discovery_development/nci-60/default.htm.
Compounds with GIPRCNT values below 10 were considered active. Activity score was based on GIPRCNT using the following formula: […]
Score is 0 for GIPRCNT values of 100 or above, 50 for GIPRCNT values of 0, and 100 for GIPRCNT values of -100.
For the compound `C/C=C/CC(C)C(O)[C@H](NC(=O)[C@@H]1CCCN1C(=O)C(C)(C)NC(=O)CCCCCCCCC)C(=O)N[C@@](C)(CC)C(=O)N[C@@H](CCC(N)=O)C(=O)N[C@H](CCC(N)=O)C(=O)NC(C)(C)C(=O)N[C@@](C)(CC)C(=O)N[C@@H](CCC(N)=O)C(=O)N[C@H](CC(C)C)C(=O)N[C@H](CO)CC(C)C` (stereo not given in full), the growth was 107% (inactive) and -75.1% (active).

Take `CC(=O)O[C@@H]1C[C@H]2O[C@@H]3C=C(C)CC[C@]3(C)[C@]1(C)[C@]21CO1`: the growth was 5.85% (active).

Take `C/C=C/CC(C)C(O)[C@H](NC(=O)[C@@H]1CCCN1C(=O)C(C)(C)NC(=O)CCCCCCC)C(=O)N[C@@](C)(CC)C(=O)N[C@@H](CCC(N)=O)C(=O)N[C@H](CCC(N)=O)C(=O)NC(C)(C)C(=O)NC(C)(C)C(=O)N[C@@H](CCC(N)=O)C(=O)N[C@H](CC(C)C)C(=O)N[C@H](CO)CC(C)C` (stereo not given in full): the growth was 101% (inactive) and -17.8% (active).

Consider `CC1=C2C(=C[C@@](C)(COC(=O)c3ccc(S(=O)(=O)F)cc3)[C@@H]2OC(=O)c2ccc(S(=O)(=O)F)cc2)C(=O)[C@](C)(O)C12CC2`, for which the growth is -21.5% (active).

As to `CC1=C2C(=C[C@@](C)(COS(C)(=O)=O)[C@@H]2O)C(=O)[C@](C)(O)C12CC2`, the growth is 7.54% (active).

Regarding `C[C@@H]1C[C@H]2C(=O)O[C@@H](C)C(NC(=O)[C@H](Cc3cc(F)cc(F)c3)NC(=O)Nc3ccc(OS(=O)(=O)F)cc3)C(=O)N3CCC[C@H]3C(=O)N3CCO[C@H](C)[C@H]3C(=O)N[C@@H](CO)C(=O)N2C1` (stereo not given in full), the growth is 29.6% (inactive).

As for `NC1CCc2cc(O)c(O)cc2C1` (stereo not given), the growth is 79.6% (inactive).

Consider `CC1=C[C@H]2O[C@@H]3C[C@H]4OC(=O)/C=C\C=C\[C@H]([C@@H](C)O)OCC/C(C)=C/C(=O)OC[C@@]2(CC1)[C@]4(C)[C@]31CO1`, for which the growth was -17.3% (active).

On to `N#Cc1c(-n2c(Br)c(Br)c3cc(Br)ccc32)[nH]c2c(Br)cc(Br)cc12`, for which the growth is 2.86% (active).

On to `CC1=C[C@H]2O[C@@H]3C[C@H]4OC(=O)/C=C\C=C\[C@H]([C@@H](C)O)OCC[C@@H](C)[C@H](O)C(=O)OC[C@@]2(CC1)[C@]4(C)[C@]31CO1`, for which the growth was -20.4% (active).

On to `CC(C)(O)/C=C/C(=O)[C@](C)(O)[C@H]1[C@H](O)C[C@@]2(C)[C@H]3CC=C4[C@@H](C[C@H](O)C(=O)C4(C)C)[C@]3(C)C(=O)C[C@]12C`, for which the growth was 0.229% (active).

For the compound `COc1cc(C)c(-c2ccc(OC)c(=O)cc2C)c(OC)c1OC`, the growth was 11.9% (inactive) and 104% (inactive).

As to `CC1=C(CN(O)C(N)=O)C2=C(C)C3(CC3)[C@](C)(O)C(=O)C2=C1`, the growth is 23.8% (inactive).

Turning to `C/C=C\C(=O)O[C@@H]1CC2O[C@@H]3C=C(C)C(=O)C[C@]3(C)[C@]1(C)[C@]21CO1`, the growth is -11% (active).

With `CC1=C2C(=C[C@@](C)(COC(=O)c3ccc(S(=O)(=O)F)cc3)[C@@H]2O)C(=O)[C@](C)(O)C12CC2`, the growth is 1.04% (active).

`C=C1[C@@H](C)C2[C@H](Cc3ccccc3)NC(=O)[C@]23[C@H](OC(C)=O)/C=C/[C@@](C)(O)C(=O)[C@@H](C)C/C=C/[C@H]3[C@@H]1O` (stereo not given in full): the growth was 29.1% (inactive).

On to `CC(=O)O[C@@H]1[C@@H]2O[C@H]2[C@@](C)(O)C(=O)[C@@H](C)C/C=C/[C@H]2[C@@H]3O[C@]3(C)[C@@H](C)C3[C@H](Cc4ccccc4)NC(=O)[C@@]312` (stereo not given in full), for which the growth was 43.1% (inactive).

As to `C/C=C/CC(C)C(O)[C@H](NC(=O)[C@@H]1CCCN1C(=O)C(C)(C)NC(=O)CCCCCCCCC)C(=O)N[C@@](C)(CC)C(=O)N[C@@H](CCC(N)=O)C(=O)N[C@H](CCC(N)=O)C(=O)NC(C)(C)C(=O)NC(C)(C)C(=O)N[C@@H](CCC(N)=O)C(=O)N[C@H](CC(C)C)C(=O)N[C@H](CO)CC(C)C` (stereo not given in full), the growth was -89.3% (active) and 13.7% (inactive).

For the compound `C[C@@H]1CCC/C=C/[C@H]2C[C@@H](O)C[C@@H]2[C@@H](O)/C=C/C(=O)O1`, the growth was 17.6% (inactive).

As for `C/C=C/CC(C)C(O)[C@H](NC(=O)[C@@H]1CCCN1C(=O)C(C)(C)NC(=O)CCCCCCCCC)C(=O)NC(C)(C)C(=O)N[C@@H](CCC(N)=O)C(=O)N[C@H](CCC(N)=O)C(=O)NC(C)(C)C(=O)NC(C)(C)C(=O)N[C@@H](CCC(N)=O)C(=O)N[C@H](CC(C)C)C(=O)N[C@H](CO)CC(C)C` (stereo not given in full), the growth was 0.668% (active) and -89.7% (active).

Turning to `COc1cccc2c1cc([N+](=O)[O-])c1c(C(=O)O)cc3c(c12)OCO3`, the growth was 103% (inactive).

With `COc1cc2c(O[C@@H]3OC[C@H](OC(C)=O)[C@H](OC(C)=O)[C@H]3O)c3c(c(-c4ccc5c(c4)OCO5)c2cc1OC)C(=O)OC3`, the growth was 28.5% (inactive).

For the compound `CC1=C(CCC=NNC(N)=O)C2=C(C)C3(CC3)[C@@](C)(O)C(=O)C2=C1`, the growth was 4.6% (active).

`N#Cc1nc(-c2ccccc2)oc1N1CCC(S(=O)(=O)F)CC1`: the growth is 98.6% (inactive).

With `CC1=C2C(=C[C@@](C)(C=O)[C@@H]2O)C(=O)[C@](C)(O)C12CC2`, the growth was 4.74% (active).

In the case of `COC(=O)[C@H]1[C@@H](O)[C@@]2(O)c3c(OC)cc(OC)cc3O[C@@]2(c2ccc(OC)cc2)[C@@H]1c1ccccc1`, the growth is -5.73% (active).

Take `COC1[C@@H]2C[C@H]3C(C)(C)O[C@@](C/C=C(/C)C(=O)O)(C2=O)[C@]32Oc3c(CC=C(C)C)c4c(c(O)c3C(=O)[C@H]12)C=CC(C)(C)O4` (stereo not given in full): the growth is -91.1% (active).

In the case of `CN1C(=O)[C@]23SSC1(C)C(=O)N2[C@H]1Nc2ccccc2C1([C@@]12c4ccccc4N[C@@H]1N1C(=O)C4(C)SS[C@]1(C(=O)N4C)[C@H]2O)[C@@H]3O` (stereo not given in full), the growth is -97.5% (active).

As to `COc1cc2c(cc1OC)[C@@H]1N(CC2)C(=O)c2ccccc2[C@@]1(C)C(=O)O`, the growth is 106% (inactive).

In the case of `COc1cc(OC)c(S(=O)(=O)N(CCCl)CCCl)cc1C(=O)/C=C/c1ccc(Cl)cc1`, the growth was 55.1% (inactive).

As to `COc1cc2c(O[C@@H]3OC[C@H](O)[C@H](O)[C@H]3O)c3c(c(-c4ccc5c(c4)OCO5)c2cc1OC)C(=O)OC3`, the growth was 54.8% (inactive).

Take `Cc1ccc(CNc2nc3ccc(OC/C(=C/F)CN)cc3o2)cn1`: the growth is 110% (inactive).

In the case of `CC1=C(CN(O)C(N)=O)C2=C(C)C3(CC3)[C@@](C)(O)C(=O)C2=C1`, the growth was 4.97% (active).

With `CC1=C[C@H]2O[C@@H]3C[C@@H](O)[C@](C)([C@@]2(C)CC1)[C@@]31CO1`, the growth is 15.4% (inactive).

Turning to `CCCCCCCCCC(=O)N[C@@](C)(CC)C(=O)N1CCC[C@H]1C(=O)N[C@@H](CC(C)C)C(=O)N[C@@](C)(CC)C(=O)N[C@@H](CCC(N)=O)C(=O)N[C@H](CCC(N)=O)C(=O)NC(C)(C)C(=O)NC(C)(C)C(=O)N[C@@H](CCC(N)=O)C(=O)N[C@H](CC(C)C)C(=O)N[C@H](CO)CC(C)C`, the growth was -75.9% (active) and -77.1% (active).

In the case of `CC(C)=CCc1c2c(c(O)c3c1O[C@]14C(=C[C@@H]5C[C@H]1C(C)(C)O[C@@]4(C/C=C(/C)C(=O)O)C5=O)C3=O)C=CC(C)(C)O2`, the growth was -87.7% (active).

In the case of `CC1=C2C(=O)[C@](C)(CO)C=C2C(=O)[C@](C)(O)C12CC2`, the growth is 8.4% (active).

Turning to `O=C(CCCc1ccc(N(CCCl)CCCl)cc1)OCc1ccccc1`, the growth was 89.2% (inactive).

In the case of `CCC(C)[C@H]1C(=O)O[C@H](C(C)C)C(=O)N(C)[C@@H](C(C)C)C(=O)O[C@H](C(C)C)C(=O)N(C)[C@@H](C(C)C)C(=O)O[C@H](C(C)C)C(=O)N1C` (stereo not given in full), the growth is 13.5% (inactive).

As to `CN(CCF)/N=N/c1nc[nH]c1C(N)=O`, the growth was 90.9% (inactive).
